# Screens from PubChem.
# Only a selection was taken, and hits are over-represented in it overall.
# p53null 32C tox: p53 null cell cytotoxicity, permissive temperature; H1299-neo p53 null cells, ATP luminescence, 24 h, 32C; Potency, µM (titrated, usually from 46.1 µM), without a hit: top-dose activity change, negative = cytotoxicity, most hits filed as cytotoxic; hit rate 0.62% among 55,000; AID 903;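 note: potency is the fitted concentration of half-maximal effect; 0% = DMSO only and -100% = full killing by 100 µM tamoxifen; nearly all actives have a fitted effect of over 55% in size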
#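 Overnight 37C seeding (600 cells/well) of H1299-neo preceded a 24 hr, 32C exposure to compounds up to 46 uM. ATP levels, read by luminescence after 20 min at RT, indicated surviving cells.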
# FH mod: Identification of activators of human fumarate hydratase by quantitative high-throughput screening | AID 1347055, 2019 | FH coupled MDH/diaphorase resazurin fluorescence, 15 min | hit rate 0.22% among 54,000 | Potency, µM (titrated, usually from 79.9 µM), for the others: top-dose activity change, negative = inhibition, actives largely listed as inhibitors; note: potency is the fitted concentration of half-maximal effect; % is set by controls: 0 for no effect and ±100 for the full control effect; the screen sought activators but most active calls are inhibition curves; nearly all actives have a fitted effect of over 45% in size
# GALC G270D act: enhancers of human galactocerebrosidase G270D mutant activity in cells; P54803; 145M-Twi-hGALC-G270D cells (Twitcher mouse brain line with human GALC G270D), HMU-beta-Gal fluorescence, 48 h; Potency, µM (highest dose often 57.5 µM), usual class: activators; hit rate 0.1% among 45,000; AID 1159614; note: potency is the fitted concentration of half-maximal effect; 0% is about no effect; nearly all actives have a fitted effect of over 65% in size
#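 Brain-derived Twitcher mouse 145M-Twi cells stably expressing human GALC-G270D or wild-type GALC, treated live, then residual GALC activity read by fluorescence of HMU-b-Gal substrate (0.1 mM final) in citrate-phosphate buffer pH 5.2 with sodium taurocholate. Signal increase indicates enhancement.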
# p53null 39C tox: p53 null cell cytotoxicity, nonpermissive temperature. H1299 p53-null (neo) cells, 39C, ATPlite viability, 24 h. Potency, µM (top dose mostly 46.1 µM), without a hit: top-dose activity, negative = cell killing, hits mostly cytotoxic. hit rate 0.97% among 55,000;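 note: potency is the fitted concentration of half-maximal effect; 0% = DMSO only and -100% = full killing by 100 µM tamoxifen; nearly all actives have a fitted effect of over 50% in size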
#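 ATP-luminescence viability readout (ATPlite, 20 min RT) after 24 hr compound treatment at 39C of H1299-neo or H1299-p53A138V cells; titration up to 46 uM; normalized to DMSO and 100 uM tamoxifen; Hill-fit AC50.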
# NTMT1 inh: NTMT1 methyltransferase inhibition; Q9BV86; NTMT1 MTase-Glo SAH luminescence, purified enzyme; Potency, µM (titrated, usually from 114 µM), for inactives: at the top dose activity change, negative = inhibition, usual class: inhibitors; hit rate 2.5% among 59,000; AID 1645870;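 note: potency is the fitted concentration of half-maximal effect; plate controls were DMSO vehicle for no effect and no enzyme for full effect; nearly all actives have a fitted effect of over 65% in size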
# Sfp PPTase inh: inhibits purified B. subtilis Sfp PPTase. shares compounds with NTMT1 inh. hit rate 78% among 230. purified Sfp PPTase enzyme activity, qHTS. Potency, µM (titrated, usually from 114 µM), inactives show top-dose activity change, negative = inhibition, usual class: inhibitors
# HM489 growth: reduces growth of B. subtilis HM489 strain | shares compounds with NTMT1 inh | B. subtilis HM489 (acpS-) growth, BacTiter-Glo, 5 h | Potency, µM (top dose mostly 114 µM), inactives show at the top dose activity change, negative = inhibition, actives largely listed as inhibitors | hit rate 50% among 220 | AID 540353
# Sfp gel opt: inhibitors of Bacillus subtilis Sfp PPTase, gel-based followup. hit rate 54% among 220. Potency, µM (highest dose often 250 µM), for inactives: at the highest dose activity change, negative = inhibition, most hits filed as inhibitors. purified Sfp PPTase, gel-based product detection. shares compounds with NTMT1 inh. AID 540355
# Sfp gel: inhibits B. subtilis Sfp PPTase in gel-based assay. shares compounds with NTMT1 inh. purified Sfp PPTase, gel-based product detection. Potency, µM (highest dose often 250 µM), for inactives: at the highest dose activity change, negative = inhibition, hits mostly inhibitors. hit rate 90% among 45. AID 602362
# Sfp inh SAR2: inhibitors of Bacillus subtilis Sfp PPTase, SAR round 2; Potency, µM (top dose mostly 57.1 µM), for the others: top-dose activity change, negative = inhibition, hits mostly inhibitors; purified Sfp enzyme, PPTase activity, qHTS; shares compounds with NTMT1 inh; hit rate 87% among 230
# hGST A1-1 inh: counter-screen for Sfp PPTase inhibitors: hGST A1-1 inhibition; hGST A1-1 enzyme activity counter-screen, qHTS; Potency, µM (top dose mostly 114 µM), for inactives: top-dose activity change, negative = inhibition, hits mostly inhibitors; 55 tested, under 10 active; shares compounds with NTMT1 inh; AID 602391
# HSD17B4 counter: HSD17B4 (human) inhibition, HPGD counter-screen; AID 743187; hit rate 10% among 230; purified HSD17B4, estradiol/NAD+, NADH fluorescence; shares compounds with NTMT1 inh; Potency, µM (titrated, usually from 57.1 µM), without a hit: at the highest dose activity change, negative = inhibition, most hits filed as inhibitors
# Target sequence (P51659 whole entry, looked up): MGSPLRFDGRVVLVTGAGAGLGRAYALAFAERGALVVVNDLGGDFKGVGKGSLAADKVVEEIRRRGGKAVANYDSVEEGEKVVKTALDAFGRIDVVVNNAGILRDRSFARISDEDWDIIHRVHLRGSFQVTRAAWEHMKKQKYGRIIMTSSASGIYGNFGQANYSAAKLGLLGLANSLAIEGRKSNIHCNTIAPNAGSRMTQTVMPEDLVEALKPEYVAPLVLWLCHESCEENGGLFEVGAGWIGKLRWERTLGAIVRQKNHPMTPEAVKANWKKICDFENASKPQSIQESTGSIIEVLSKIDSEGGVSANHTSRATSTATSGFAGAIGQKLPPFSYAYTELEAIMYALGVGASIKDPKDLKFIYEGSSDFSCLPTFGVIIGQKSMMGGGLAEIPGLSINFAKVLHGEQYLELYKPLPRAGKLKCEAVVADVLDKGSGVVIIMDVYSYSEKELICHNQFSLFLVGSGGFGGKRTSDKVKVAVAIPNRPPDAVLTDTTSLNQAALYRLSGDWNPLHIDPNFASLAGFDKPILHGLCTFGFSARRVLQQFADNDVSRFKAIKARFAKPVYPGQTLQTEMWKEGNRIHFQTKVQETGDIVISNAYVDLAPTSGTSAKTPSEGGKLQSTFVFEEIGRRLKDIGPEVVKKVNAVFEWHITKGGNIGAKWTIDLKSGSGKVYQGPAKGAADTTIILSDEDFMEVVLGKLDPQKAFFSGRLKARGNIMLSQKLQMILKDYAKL
# ALDH1A1 counter: inhibits human ALDH1A1, off-target for HPGD inhibitors | Potency, µM (doses to about 57.1 µM), without a hit: at the top dose activity change, negative = inhibition, actives largely listed as inhibitors | recombinant ALDH1A1, NADH fluorescence, propionaldehyde/NAD+ | hit rate 93% among 230 | shares compounds with NTMT1 inh | AID 743195
# Numbers without * were called inactive; i = inactive; ? = inconclusive; . = not tested or not shown; ! = repeats disagree; [ ] = remark or other dose. Calls come from the whole dose curve; as a rule, active = well fitted curve in the direction sought with a large enough effect; inconclusive = small, poorly fitted or top-dose-only effect, or another doubt; inactive = no such curve, though single readings can be large; an effect the other way counts as inactive or inconclusive.
SMILES,p53null 32C tox,FH mod,GALC G270D act,p53null 39C tox,NTMT1 inh,Sfp PPTase inh,HM489 growth,Sfp gel opt,Sfp inh SAR2,HSD17B4 counter,ALDH1A1 counter,others
Cc1cc(C)nc(NC(=S)N2CCN(c3ncccc3C#N)CC2)c1,.,.,.,.,?,0.58µM*,?,?,1.2µM*,-29%,22µM*,hGST A1-1 inh=?
COc1cccc(NC(=S)N2CCN(c3ncc(C(F)(F)F)cc3Cl)CC2)n1,.,.,.,.,?,?,12%,5%,4.6µM*,-13%,1.1µM*,
CN(C)c1ccc2nc(NC(=S)N3CCN(c4cccc(C(F)(F)F)c4)CC3)sc2c1,.,.,.,.,13%[57.5 µM],?,?,20µM*,10µM*,?,9.6µM*,
COc1ccc2c(c1)CCc1c(C(=O)Nc3cnn(Cc4ccc(Cl)cc4Cl)c3)noc1-2,7%,?,i,-22%,?,.,.,.,.,.,.,
CCN1CCN(C(=S)c2ccc(O)cc2)CC1,.,.,.,.,-21%,19µM*,-26%,?,18µM*,-18%,?,
N#C/C(=C\c1ccc(Sc2ccc(Cl)cc2)o1)c1nc2ccccc2[nH]1,-14%,.,.,.,.,.,.,.,.,.,.,
Cc1cc(C)nc(NC(=S)N2CCN(c3cnc4nccn4c3)CC2)c1,.,.,.,.,?,19µM*,?,-54%,18µM*,?,-154%,
O=C(NCCc1csc(-c2cccnc2)n1)c1cccs1,3%,.,.,-6%,.,.,.,.,.,.,.,
c1ccc2[nH]c(-c3ccc(NCc4ccc5c(c4)OCCO5)cc3)nc2c1,.,.,.,.,-11%,.,.,.,.,.,.,
Cc1cc(C)nc(NC(=S)N2CCN(c3ncccc3Cl)CC2)c1,.,.,.,.,?,3.7µM*,-17%,?,2µM*,-17%,19µM*,
COc1ccnc(NC(=S)N2CCN(c3ccc(Cl)cc3Cl)CC2)c1,.,.,.,.,?,3µM*,13µM*,7.9µM*,0.46µM*,-6%,4.3µM*,Sfp gel=3.4µM*;hGST A1-1 inh=4%
CC1CCC(C(=O)NC(C(=O)OCC(=O)c2ccccc2)C(C)C)CC1 (configuration not stated),-6%,-14%,i,-5%,-2%,.,.,.,.,.,.,
Cc1cc(C)nc(NC(=S)N2CCN(c3ccc(Cl)cc3Cl)CC2)c1,.,.,.,.,.,1.2µM*,8.3µM*,3.2µM*,1µM*,5%,17µM*,Sfp gel=3.8µM*;hGST A1-1 inh=2.4µM*
O=C1CCCc2cc(S(=O)(=O)Nc3cnccc3C(=O)Nc3nc(-c4ccccc4)cs3)ccc2N1,.,.,.,.,-16%,.,.,.,.,.,.,
